Assay results taken from PubChem BioAssay (Tox21).
Several values for one entry are separate records, joined by “and”; a condition that tells them apart may be missing. Identical values can stand only once. Results filed as inconclusive are left out. Some structures have more than one record in an assay (separate samples or runs), and their calls can disagree. Activity calls are given as the source filed them. Unless noted, calls come from the whole dose curve.

Experiments:
[1] = Nuclear factor erythroid 2-related factor 2/antioxidant responsive element (Nrf2/ARE) small molecule agonists: qHTS cell viability counter screen in human keratinocytes (AID 1919968; active = well fitted curve in the direction sought with a large enough effect in the repeat runs; an effect the other way counts as inactive or inconclusive; note: nearly all actives have a fitted effect of over 55% in size); conditions: KeratinoSens HaCaT ARE cells viability, CellTiter-Fluor, 24 h; series mostly up to 92.4 µM
How it was run: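 HaCaT ARE reporter line, 1,500 cells/well; 5 h settle, 37 C/5% CO2; cpd in DMSO pinned; 23 h exposure; CellTiter-Fluor, 1 h; fluorescence.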

[2] = Nuclear factor erythroid 2-related factor 2/antioxidant responsive element (Nrf2/ARE) small molecule agonists: luciferase reporter gene qHTS assay in human keratinocytes (AID 1919969); conditions: KeratinoSens HaCaT ARE-luciferase, luminescence, 24 h; series mostly up to 92.4 µM; note: nearly all actives have a fitted effect of over 35% in size; note: potency is the fitted concentration of half-maximal effect
[3] = molecular target: Gonadotropin-releasing hormone receptor (Homo sapiens) (UniProt P30968); assay: Human gonadotropin-releasing hormone receptor (GnRHR) small molecule agonists, calcium flux assay in GnRHR-HEK293 cells (AID 1920063); conditions: calcium flux fluorescence, agonist mode; series mostly up to 57.6 µM; note: nearly all actives have a fitted effect of over 35% in size
How it was run: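 GnRHR-HEK293, 1500 cells/well, 18 h 37 C/5% CO2; Ca dye 1 h 37 C; cpd pinned (DMSO), agonist mode; kinetic FL 480/540, 3 min, 1 s reads; 15 conc, n=3.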

[4] = molecular target: KiSS-1 receptor (Homo sapiens) (UniProt Q969F8); assay: Human kisspeptin (KISS1R) small molecule agonists, calcium flux assay in KISS1R-HEK293 cells (AID 1920064; active = well fitted curve in the direction sought with a large enough effect in the repeat runs; an effect the other way counts as inactive or inconclusive); conditions: KISS1R-HEK293, calcium flux fluorescence, agonist; series mostly up to 76.8 µM
How it was run: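 Stable human KISS1R HEK293 line; 18 h plating, 37 C/5% CO2; calcium dye 1 h 37 C; compound pin transfer; kinetic fluorescence Ex/Em 480/540, 3 min.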

[5] = G protein-coupled receptor (GPCR) small molecule agonists, calcium flux assay: HEK293 wild type cell line counter screen (AID 1920065); conditions: HEK293 WT calcium flux, fluorescence, agonist mode; series mostly up to 57.6 µM
How it was run: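 Kinetic fluorescence at Ex/Em 480/540, recorded every second over 3 min, served as the read-out after compound addition. Each compound was tested at 15 concentrations in triplicate on cells pre-loaded with calcium dye for 1 h.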

[6] = p53 small molecule agonists, cell-based qHTS assay with human liver microsomes: qHTS cell viability counter screen (AID 1963579); conditions: p53RE-bla HCT-116 viability, ATP luminescence, 16 h, HLM; series mostly up to 66 µM; note: nearly all actives have a fitted effect of over 45% in size
How it was run: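 In this multiplexed counter screen, the reporter plates were subsequently treated with CellTiter-Glo so that cell viability, reflected by luminescence, could be recorded for p53RE-bla cells dosed 16 h with compounds under microsomal activation (HLM and NADPH).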

[7] = p53 small molecule agonists, cell-based qHTS assay with rat liver microsomes: qHTS cell viability counter screen (AID 1963580); conditions: p53RE-bla HCT-116 + rat microsomes, ATP viability, 16 h; series mostly up to 66 µM; note: nearly all actives have a fitted effect of over 45% in size
How it was run: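 p53RE-bla HCT-116 cells were exposed 16 h at 37 C to compounds with rat liver microsomes (0.5 mg/mL) and NADPH (0.5 mg/mL). Viability was measured in the same wells as ATP content by CellTiter-Glo luminescence.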

[8] = p53 small molecule agonists, cell-based qHTS assay (AID 1963582; active = well fitted activation curve with a large enough effect in the signal ratio in the repeat runs, not every such curve was filed as active; the % refers to the signal ratio); conditions: HCT-116 p53RE-bla reporter, beta-lactamase FRET ratio, 16 h; series mostly up to 66 µM
How it was run: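 Reporter line: p53RE-bla. Pre-incubation 5 h, 37 C, 5% CO2; compound (DMSO, pin tool) 16 h, 37 C; B/G FRET substrate 2 h RT; fluorescence intensity read.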

[9] = molecular target: 5-hydroxytryptamine receptor 2A (Homo sapiens) (UniProt P28223); assay: 5-hydroxytryptamine receptor 2A (HTR2A) small molecule antagonists, cell-based qHTS assay (AID 1963586); conditions: HTR2A-CHO cells, DOI-induced calcium flux, fluorescence; series mostly up to 61.5 µM; note: nearly all actives have a fitted effect of over 45% in size
How it was run: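 Antagonist-mode intracellular calcium assay: DOI (4 nM) added after 5 min compound pre-incubation at room temperature to dye-loaded HTR2A-CHO cells. Fluorescence followed for 3 min, sampled every second.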

[10] = molecular target: 5-hydroxytryptamine receptor 2A (Homo sapiens) (UniProt P28223); assay: 5-hydroxytryptamine receptor 2A (HTR2A) small molecule agonists, cell-based qHTS assay (AID 1963587); conditions: HTR2A-CHO cells, calcium flux fluorescence, agonist mode; series mostly up to 76.8 µM; note: nearly all actives have a fitted effect of over 30% in size
How it was run: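 CHO cells stably expressing human HTR2A, plated 18 h, loaded with calcium dye 1 h at 37 C. Agonist mode: compounds added and intracellular calcium fluorescence recorded kinetically for 2 min at 1 sec intervals.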

[11] = molecular target: Muscarinic acetylcholine receptor M1 (Homo sapiens) (UniProt P11229); assay: Cholinergic receptor muscarinic 1 (CHRM1) small molecule antagonists, cell-based qHTS assay (AID 1963588); conditions: CHRM1-CHO antagonist mode, calcium flux fluorescence; series mostly up to 61.5 µM; note: nearly all actives have a fitted effect of over 40% in size
How it was run: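 CHRM1-CHO calcium-flux assay, antagonist mode. Cells were seeded 18 h, dye-loaded 1 h at 37 C and given compound for 5 min at RT, then acetylcholine was added at 50nM. FDSS fluorescence was read 3 min; 15 concentrations, three runs.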

[12] = molecular target: Muscarinic acetylcholine receptor M1 (Homo sapiens) (UniProt P11229); assay: Cholinergic receptor muscarinic 1 (CHRM1) small molecule agonists, cell-based qHTS assay (AID 1963589); conditions: CHRM1-CHO cells, agonist mode, calcium flux fluorescence; series mostly up to 76.8 µM; note: nearly all actives have a fitted effect of over 35% in size; note: potency is the fitted concentration of half-maximal effect
How it was run: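 Human M1 in stable CHO line; 18 h plating, 1 h dye load 37 C; cpd added (agonist mode); Ca2+ fluorescence kinetic read, 1 s intervals; 15 conc, 3 runs.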

[13] = cAMP Responsive Elements (CRE) small molecule agonists, cell-based qHTS assay (AID 1963590); conditions: CRE-bla HEK293T, beta-lactamase FRET ratio, 3 h; series mostly up to 92.4 µM
How it was run: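 HEK 293T CRE-bla, 2,000 cells/well, 18 h preincubation 37 C/5% CO2; cpds (DMSO) pinned, 3 h; LiveBLAzer B/G FRET substrate, 2 h RT.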

[14] = cAMP Responsive Elements (CRE) small molecule antagonists, cell-based qHTS assay (AID 1963591; active = well fitted inhibition curve with a large enough effect in the signal ratio in the repeat runs, not every such curve was filed as active; the % refers to the signal ratio); conditions: CRE-bla HEK293T, beta-lactamase FRET ratio; series mostly up to 92.4 µM
How it was run: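 Beta-lactamase reporter read by FRET substrate (LiveBLAzer B/G) after 2 h at room temperature. CRE-bla HEK293T cells had received compound plus 0.25 uM (final) NKH477 for 3 h at 37 °C.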

[15] = molecular target: Beta-2 adrenergic receptor (Homo sapiens) (UniProt P07550); assay: Adrenergic beta2 receptor (ADRB2) small molecule antagonists, cell-based qHTS assay (AID 1963592); conditions: CHO-ADRB2 cells, isoproterenol-stimulated cAMP HTRF ratio, 0.5 h; series mostly up to 92.4 µM; note: nearly all actives have a fitted effect of over 50% in size; note: potency is the fitted concentration of half-maximal effect
How it was run: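 Cells (CHO, stable ADRB2 overexpression) incubated 18-20hr at 37C; compounds added from DMSO; agonist mix (1nM isoproterenol, 100uM IBMX, 25uM Ro-20-1724) added; 0.5hr RT; d2-cAMP and anti-cAMP-cryptate added; 1hr RT; 665/615 nm read.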

[16] = molecular target: D(2) dopamine receptor (Homo sapiens) (UniProt P14416); assay: Dopamine D2 receptor (DRD2) small molecule agonists, cell-based qHTS assay (AID 1963594); conditions: HEK293-DRD2 cAMP HTRF, agonist mode, 30 min; series mostly up to 92.4 µM; note: nearly all actives have a fitted effect of over 35% in size
How it was run: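 HEK293 cells stably expressing human DRD2, pre-treated with PDE inhibitor Ro20-1724 (0.1 mM final) and compound 10 min at room temperature, then stimulated with NKH477 (200nM […]) for 30 min. cAMP read by HTRF (665/620 nm).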

[17] = molecular target: D(2) dopamine receptor (Homo sapiens) (UniProt P14416); assay: Dopamine D2 receptor (DRD2) small molecule antagonists, cell-based qHTS assay (AID 1963595; active = well fitted inhibition curve with a large enough effect in the signal ratio in the repeat runs, with a control signal flat; the % refers to the signal ratio); conditions: HEK293-DRD2 cAMP HTRF antagonist mode; series mostly up to 92.4 µM
How it was run: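 HTRF cAMP read-out at 665 and 620 nm emission (340 nm excitation). Antagonist mode: compounds were tested against 12 nM quinpirole in DRD2-HEK293 cells, with 200 nM NKH477 raising cAMP and 0.1 mM Ro20-1724 blocking its breakdown.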

[18] = p53 small molecule agonists, cell-based qHTS assay with rat liver microsomes (AID 1963578); conditions: HCT-116 p53RE-bla, beta-lactamase ratio, 16 h; series mostly up to 66 µM
How it was run: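 With rat liver microsomes and NADPH present (0.5 mg/mL final each), p53RE-bla cells are treated with compound for 16 h at 37 C. LiveBLAzer detection mixture is then applied for 2 h at room temperature in the dark.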

[19] = p53 small molecule agonists, cell-based qHTS assay: qHTS cell viability counter screen (AID 1963581); conditions: p53RE-bla HCT-116 viability, ATP luminescence, 16 h; series mostly up to 66 µM; note: nearly all actives have a fitted effect of over 45% in size
How it was run: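 HCT-116 p53RE-bla cells, 4,000/well, plated 5 h before compound pin transfer; 16 h at 37 C; bla substrate 2 h RT; then CellTiter-Glo, 30 min RT, luminescence.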

[20] = molecular target: Beta-2 adrenergic receptor (Homo sapiens) (UniProt P07550); assay: Adrenergic beta2 receptor (ADRB2) small molecule agonists, cell-based qHTS assay (AID 1963593); conditions: CHO-ADRB2 cells, cAMP HTRF, 30 min; series mostly up to 92.4 µM;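 note: CHO cells stably overexpressing human ADRB2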
How it was run: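 CHO cells stably over-expressing ADRB2 were plated overnight at 37C, then dosed with compounds plus a stimulation mix containing 100uM IBMX and 25uM Ro-20-1724 for 0.5hr at room temperature. cAMP was measured by HTRF competition, 1hr.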

Measured: Potency

D(2) dopamine receptor (Homo sapiens), sequence (P14416 whole entry, looked up): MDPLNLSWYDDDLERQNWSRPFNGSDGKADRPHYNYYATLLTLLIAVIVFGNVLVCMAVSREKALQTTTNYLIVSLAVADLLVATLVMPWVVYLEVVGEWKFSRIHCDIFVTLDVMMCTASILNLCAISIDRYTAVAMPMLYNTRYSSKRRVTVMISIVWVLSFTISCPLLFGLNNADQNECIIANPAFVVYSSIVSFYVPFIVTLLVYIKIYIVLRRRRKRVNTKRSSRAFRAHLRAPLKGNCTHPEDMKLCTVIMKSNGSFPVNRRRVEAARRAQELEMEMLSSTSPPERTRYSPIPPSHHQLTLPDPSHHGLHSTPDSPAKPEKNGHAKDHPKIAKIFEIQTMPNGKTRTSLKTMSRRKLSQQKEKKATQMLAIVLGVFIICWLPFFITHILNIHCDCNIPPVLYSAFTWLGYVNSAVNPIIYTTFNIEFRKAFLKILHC
Beta-2 adrenergic receptor (Homo sapiens), sequence (P07550 whole entry, looked up): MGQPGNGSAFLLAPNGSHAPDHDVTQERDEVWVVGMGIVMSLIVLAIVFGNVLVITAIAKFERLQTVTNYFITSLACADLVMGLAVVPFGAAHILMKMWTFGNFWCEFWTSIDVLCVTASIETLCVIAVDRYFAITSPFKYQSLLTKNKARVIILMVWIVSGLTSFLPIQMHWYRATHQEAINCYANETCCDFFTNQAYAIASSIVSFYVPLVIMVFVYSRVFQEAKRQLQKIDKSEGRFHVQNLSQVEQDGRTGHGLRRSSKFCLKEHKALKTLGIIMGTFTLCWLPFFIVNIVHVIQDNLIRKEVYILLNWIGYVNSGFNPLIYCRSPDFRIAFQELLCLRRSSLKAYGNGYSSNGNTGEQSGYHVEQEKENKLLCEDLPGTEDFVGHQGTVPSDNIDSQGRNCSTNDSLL
Gonadotropin-releasing hormone receptor (Homo sapiens), sequence (P30968 whole entry, looked up): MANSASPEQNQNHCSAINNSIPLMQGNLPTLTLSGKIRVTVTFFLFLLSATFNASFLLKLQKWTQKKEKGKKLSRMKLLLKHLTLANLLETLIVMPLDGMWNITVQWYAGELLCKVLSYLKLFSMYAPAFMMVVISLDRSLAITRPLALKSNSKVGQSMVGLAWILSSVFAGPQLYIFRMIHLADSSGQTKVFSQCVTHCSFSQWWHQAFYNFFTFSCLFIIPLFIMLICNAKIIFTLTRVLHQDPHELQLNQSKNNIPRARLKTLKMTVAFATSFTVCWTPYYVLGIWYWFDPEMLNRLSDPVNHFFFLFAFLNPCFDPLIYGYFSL
KiSS-1 receptor (Homo sapiens), sequence (Q969F8 whole entry, looked up): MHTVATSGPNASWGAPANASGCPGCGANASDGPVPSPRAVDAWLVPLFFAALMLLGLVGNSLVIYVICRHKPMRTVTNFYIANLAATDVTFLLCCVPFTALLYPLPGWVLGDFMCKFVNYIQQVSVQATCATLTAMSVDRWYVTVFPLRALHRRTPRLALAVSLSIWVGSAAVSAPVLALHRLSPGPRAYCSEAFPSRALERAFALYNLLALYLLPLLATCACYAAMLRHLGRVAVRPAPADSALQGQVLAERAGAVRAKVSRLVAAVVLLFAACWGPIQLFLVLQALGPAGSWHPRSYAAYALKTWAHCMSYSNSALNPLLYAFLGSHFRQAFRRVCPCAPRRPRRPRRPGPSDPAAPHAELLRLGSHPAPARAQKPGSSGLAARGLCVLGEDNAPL
5-hydroxytryptamine receptor 2A (Homo sapiens), sequence (P28223 whole entry, looked up): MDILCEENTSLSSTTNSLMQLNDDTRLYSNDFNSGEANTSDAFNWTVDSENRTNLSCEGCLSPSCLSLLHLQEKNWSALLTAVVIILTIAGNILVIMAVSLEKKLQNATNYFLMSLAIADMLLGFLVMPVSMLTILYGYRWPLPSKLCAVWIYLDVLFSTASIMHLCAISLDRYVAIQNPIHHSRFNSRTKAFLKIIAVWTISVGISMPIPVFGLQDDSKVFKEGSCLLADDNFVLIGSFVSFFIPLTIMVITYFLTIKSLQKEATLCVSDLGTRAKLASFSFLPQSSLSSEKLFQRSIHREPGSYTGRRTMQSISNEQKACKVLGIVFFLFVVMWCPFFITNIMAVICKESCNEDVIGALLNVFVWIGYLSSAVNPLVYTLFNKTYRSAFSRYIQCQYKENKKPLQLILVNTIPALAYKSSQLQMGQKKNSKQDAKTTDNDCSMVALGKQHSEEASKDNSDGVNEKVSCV
Muscarinic acetylcholine receptor M1 (Homo sapiens), sequence (P11229 whole entry, looked up): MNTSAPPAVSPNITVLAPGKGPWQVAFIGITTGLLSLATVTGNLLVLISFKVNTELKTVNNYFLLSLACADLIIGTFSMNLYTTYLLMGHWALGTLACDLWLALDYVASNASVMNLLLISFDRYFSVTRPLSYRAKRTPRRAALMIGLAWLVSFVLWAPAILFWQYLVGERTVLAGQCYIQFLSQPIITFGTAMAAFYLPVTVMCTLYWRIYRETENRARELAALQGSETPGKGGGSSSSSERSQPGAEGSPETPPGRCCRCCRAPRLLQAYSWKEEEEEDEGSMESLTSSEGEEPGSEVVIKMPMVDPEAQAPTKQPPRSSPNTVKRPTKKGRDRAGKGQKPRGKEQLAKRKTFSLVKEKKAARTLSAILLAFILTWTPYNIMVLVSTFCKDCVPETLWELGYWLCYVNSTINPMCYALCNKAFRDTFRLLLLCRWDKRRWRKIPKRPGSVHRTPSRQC

C=CC(=O)OCCCC
not listed: [18] | [19] | [20]
inactive: all other assays above

CCOC(N)=O
not listed: [9] | [10] | [11] | [12]
inactive: all other assays above

COC(=O)CC(=O)OC
20.3 µM (active) and inactive: [12]
not listed: [8] | [9] | [18]
inactive: all other assays above

NS(=O)(=O)O
not listed: [18] | [19]
inactive: all other assays above

CCCCCCCCCCCCO
inactive and 67.8 µM (active): [2]
not listed: [15]
inactive: all other assays above

CC(=O)C(=O)O
not listed: [10]
inactive: all other assays above

CC(O)CN(CCN(CC(C)O)CC(C)O)CC(C)O (stereo not drawn)
not listed: [7]
inactive: all other assays above

C=C(CC(=O)O)C(=O)O
not listed: [8] | [16]
inactive: all other assays above

Cc1ccc(O)cc1
not listed: [9] | [14]
inactive: all other assays above

C[Si](O[Si](C)(C)C)O[Si](C)(C)C
not listed: [8]
inactive: all other assays above

O=C=Nc1ccc(Cc2ccc(N=C=O)cc2)cc1
not listed: [8] | [12] | [18] | [20]
inactive: all other assays above

CCc1cccc(O)c1
not listed: [9]
inactive: all other assays above

NC(=O)c1cccnc1
not listed: [9] | [10] | [11] | [12]
inactive: all other assays above

CCn1c2ccccc2c2cc(N)ccc21
67.9 µM (active) and inactive: [15]
inactive: all other assays above

O=C(c1ccc(O)cc1)c1ccc(O)cc1O
not listed: [8] | [9] | [11] | [13] | [20]
inactive: all other assays above

C=CC(C)(C)C
not listed: [7] | [9] | [14]
inactive: all other assays above
